Only some compounds are listed: those with a hit (about 12% of all), similar ones and a draw of the others.
HP1b binding inh – HTS for Inhibitors of HP1-beta Chromodomain Interactions with Methylated Histone Tails; Potency, µM (top dose mostly 114 µM), for inactives: at the top dose activity change, negative = inhibition, actives largely listed as inhibitors; AlphaScreen HP1-beta / biotin-H3K9me3 peptide binding; 390,000 tested, 0.56% active; Chromobox protein homolog 1 (Homo sapiens), P83916; AID 540317, 2011; also: nearly all actives have a fitted effect of over 70% in size
Target sequence (P83916 whole entry, looked up): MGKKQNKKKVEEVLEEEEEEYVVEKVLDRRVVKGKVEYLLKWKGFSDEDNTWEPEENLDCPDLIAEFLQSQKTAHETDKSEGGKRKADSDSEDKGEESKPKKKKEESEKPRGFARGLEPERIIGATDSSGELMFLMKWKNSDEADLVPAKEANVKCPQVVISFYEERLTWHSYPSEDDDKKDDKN
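AlphaScreen: HP1-beta (50 nM) preformed 30 min with biotin-H3(1-18)K9me3 peptide (50 nM) in PBS pH 7.4, 0.01% Tween-20. Compound added for 30 min at RT, then streptavidin donor/nickel chelate acceptor beads (10 ug/mL) for 30 min.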
JMJD2A Tudor inh – qHTS Assay for Inhibitors of JMJD2A-Tudor Domain. AlphaScreen JMJD2A-Tudor / H3K4me3 peptide binding. Potency, µM (series often up to 114 µM), inactives show at the top dose activity change, negative = inhibition, actives largely listed as inhibitors. AID 504339, 2011. Lysine-specific demethylase 4A (Homo sapiens), O75164. 390,000 tested, 4.4% active; also: % is scaled to controls: 0 for no effect and ±100 for the full control effect; nearly all actives have a fitted effect of over 50% in size
G9a block – qHTS Assay for Inhibitors of Histone Lysine Methyltransferase G9a; 350,000 tested, 8.8% active; Histone-lysine N-methyltransferase EHMT2 (Homo sapiens), Q96KQ7; AID 504332, 2011; Potency, µM (doses to about 102 µM), without a hit: at the highest dose activity, negative = inhibition, actives largely listed as inhibitors; G9a H3K9 monomethylation, AlphaScreen, 2 h; also: % is scaled to controls: 0 for no effect and ±100 for the full control effect; nearly all actives have a fitted effect of over 75% in size
Target sequence (Q96KQ7 913-1193 limits assumed): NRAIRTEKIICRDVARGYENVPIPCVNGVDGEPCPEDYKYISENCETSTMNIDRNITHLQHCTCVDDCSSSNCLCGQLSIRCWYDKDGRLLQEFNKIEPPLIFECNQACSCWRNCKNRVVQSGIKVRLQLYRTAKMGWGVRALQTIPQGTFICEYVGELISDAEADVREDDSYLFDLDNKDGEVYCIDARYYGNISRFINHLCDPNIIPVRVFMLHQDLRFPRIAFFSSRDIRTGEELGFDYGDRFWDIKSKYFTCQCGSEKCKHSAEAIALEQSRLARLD
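AlphaScreen read-out: biotin-H3K9 peptide (500 nM) methylation by 20 nM enzyme with 20 uM SAM, 2 h at room temperature after 15 min compound preincubation; anti-monomethyl H3K9 antibody plus donor/acceptor beads, 10 min dark.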
Sfp inh – qHTS Assay for Inhibitors of Bacillus subtilis Sfp phosphopantetheinyl transferase (PPTase). Biochemical Sfp PPTase activity, qHTS. 4'-phosphopantetheinyl transferase ffp (Bacillus subtilis), Q9F4F7. AID 1490, 2009. Potency, µM, for inactives: largest response in the series, negative = inhibition, actives largely listed as inhibitors. 310,000 tested, 3.5% active;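 also: the enzyme is Sfp with the accession as filed and its product quenches rhodamine fluorescence; 0% = enzyme reaction without inhibitor and -100% = no enzyme wells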
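Buffer: 50 mM Hepes-Na pH 7.6, 10 mM MgCl2, 0.01% Nonidet P-40, 0.01% BSA. Enzyme 15 nM, pre-exposed to compound 15 min; substrates then added and fluorescence change tracked over 30 min.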
BAZ2B inh – qHTS Assay for Inhibitors of BAZ2B; Bromodomain adjacent to zinc finger domain protein 2B (Homo sapiens), Q9UIF8; AlphaScreen BAZ2B-H3K14Ac peptide displacement; Potency, µM (top dose mostly 114 µM), without a hit: top-dose activity change, negative = inhibition, usual class: inhibitors; 360,000 tested, 4.4% active; AID 504333, 2011; also: % is scaled to controls: 0 for no effect and ±100 for the full control effect; nearly all actives have a fitted effect of over 60% in size
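BAZ2B 50 nM plus b-H3(5-23)K14Ac 50 nM, PBS pH 7.4/0.01% Tween-20, 30 min RT; compound added (max 110 uM), 30 min RT; streptavidin donor/Ni-chelate acceptor beads 10 ug/mL final, 20 min dark; AlphaScreen read.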
L3MBTL1 inh – qHTS Assay for the Inhibitors of L3MBTL1 | AlphaScreen L3MBTL1–H3K9me1 peptide binding | Lethal(3)malignant brain tumor-like protein 1 (Homo sapiens), Q9Y468 | 230,000 tested, 0.66% active | Potency, µM (series often up to 57.1 µM), inactives show at the highest dose activity, negative = inhibition, usual class: inhibitors; also: % is scaled to controls: 0 for no effect and ±100 for the full control effect; nearly all actives have a fitted effect of over 60% in size
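AlphaScreen assay: L3MBTL1 (50 nM final) was preincubated 30 min at room temperature with biotinylated H3(1-15)K9me1 peptide (75 nM final), then 30 min with library compounds; streptavidin donor and nickel chelate acceptor beads (10 ug/mL final) added, 30 min dark.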
* = called active by the depositor; ? = inconclusive; / = not tested or not shown; [ ] = dose if it differs, or a comment. Calls follow the shape of the dose curve; as a rule, active = well fitted curve in the direction sought with a large enough effect; inconclusive = small, poorly fitted or top-dose-only effect, or another doubt; inactive = no such curve, though single readings can be large; an effect the other way counts as inactive or inconclusive. Potency is read from the fitted curve at half-maximal effect.

SMILES | HP1b binding inh | JMJD2A Tudor inh | G9a block | Sfp inh | BAZ2B inh | L3MBTL1 inh
O=C(CC1Nc2cccc3cccc(c23)NC1=O)Nc1ccccc1 (stereo not given) | -19.9% | ? | 2.9%[59 µM] | 17.8µM* | 8.5% | -2.3%
CCOC(=O)c1ccc(NC(=O)CN(c2ccc(C)cc2)S(=O)(=O)c2ccc(OC)cc2)cc1 | 40.1% | -29.1% | -2.7%[59 µM] | / | -4.7% | /
O=C(O)c1ccccc1-c1ccc(/C=c2\sc3nc4cc(Br)cnc4n3c2=O)o1 | 6.31µM* | 3.16µM* | ? | 35.5µM* | 39.8µM* | 12.6µM*
CCOC(=O)c1c2ccccc2[n+]([O-])n1CCO | 17.9% | -16.0% | 6.2%[2.33 µM] | / | 3.4% | -5.6%
CCCOc1ccc(CN(C(=O)Cc2coc3ccc(CC)cc23)C2CCS(=O)(=O)C2)cc1 (stereo not given) | 27.9% | -21.2% | -22.9%[59 µM] | / | -20.5% | /
O=C(CNCc1ccccn1)Nc1ccc([N+](=O)[O-])cc1C(=O)Nc1ccccc1F | 12.6% | 44.7µM* | 13.2% | 3.3% | 17.8µM* | /
CN1c2ccccc2N(C)C1(C)c1cccc2ccccc12 | ? | 44.7µM* | 1.41µM* | ? | ? | -0.6%
COc1cc(CCN2C(=O)N[C@@H](c3cccc(C(F)(F)F)c3)C(C(C)=O)=C2C)cc(OC)c1OC | / | / | ? | 1.2% | -16.3% | -3.7%
CS(=O)(=O)N(Cc1ccccc1)c1ccc(C(=O)NCc2ccccc2)cc1 | 7.8% | -13.9% | 12.6%[2.33 µM] | 22.6% | 0.4% | /
Cc1sc2ncnc(N3CCC(C(=O)Nc4cc(S(C)(=O)=O)ccc4Cl)CC3)c2c1C | 41.7% | -3.8% | -35.7% | / | 1.2% | 2.3%
Cc1ccc(S(=O)(=O)Nc2c(Cl)c(Cl)c(O)c3ccccc23)cc1 | / | / | 1.26µM* | 44.7µM* | 44.7µM* | -10.5%
CN(C)S(=O)(=O)c1ccc(NC(=O)CN2CCN(C(c3ccccc3)c3ccccc3)CC2)cc1 | 10.5% | -8.3% | -6.5% | 16.0% | -2.3% | -5.2%
CC(=O)c1ccc(S(=O)(=O)Nc2cccc(-n3cnnn3)c2)cc1 | 4.8% | ? | 39.8µM* | 5.9% | 50.1µM* | /
CCN(CC)CCCNC(=O)/C(=C\c1cccn1C)NC(=O)c1cccs1 | -11.6% | -18.9% | -2.7%[59 µM] | -1.4% | ? | -6.8%
CCc1c(C)c2ccc(O)c(CN3CCN(c4ccc(OC)cc4)CC3)c2oc1=O | 37.9% | 11.9% | -8.9%[59 µM] | / | 1.0% | /
Cc1cccc(-n2c(C)nc3cc(C(=O)NCCC4=CCCCC4)ccc32)c1 | -15.8% | -33.9% | -21.6%[59 µM] | / | -18.2% | /
Cc1ccc(NC(=O)CSC2=C(C#N)C(c3ccco3)CC(=O)N2)cc1 (stereo not given) | 24.5% | -14.0% | -15.1% | -8.5% | ? | /
Cc1[nH]c(-c2ccc3c(c2)OCO3)nc1C(=O)O | 10.4% | 22.4µM* | 10µM* | 56.2µM* | 50.1µM* | /
COC(=O)c1ccccc1NC(=O)c1ccc2c(c1)CCN2S(=O)(=O)c1ccc(C)cc1 | 20.6% | -17.6% | -2.5%[59 µM] | / | -2.4% | /
Cc1occc1C(=O)Nc1ccccc1NC(=O)c1ccoc1C | -7.1% | 89.1µM* | / | / | / | /
COc1ccccc1CNN | -1.9% | 39.8µM* | 25.1µM* | -4.8% | ? | /
CC1=CC(C)C(C[N+]2(C)CCCCC2)C(C)C1 (stereo not given) | -4.5% | -1.0% | 25.1µM* | -6.8% | ? | 7.0%
Cc1csc(NC(=O)CSc2ccc([N+](=O)[O-])cn2)n1 | 31.5% | -26.6% | 50.1µM* | 3.1% | -31.2% | /
COc1ccc(N2CCN(C(=O)Cc3ccc(Cl)cc3)CC2)cc1 | -8.4% | -34.5% | 50.1µM* | -2.5% | ? | -10.0%
CC1(C)CCC[C@]2(C)C3CC(=O)O[C@@]3(C)CC[C@H]12 (stereo not given in full) | / | / | / | 7.1% | / | /
O=C(CSc1nnc2c(n1)[nH]c1ccccc12)Nc1ccc(N2CCOCC2)cc1 | -0.1% | 31.6µM* | / | 7.94µM* | -30.7% | 57.1%
FC(F)(F)c1ccccc1-c1nccc(NCc2ccccc2)n1 | / | / | / | 8.5% | / | /

Screening results: PubChem BioAssay, National Center for Advancing Translational Sciences (NCATS)
